The full list was thinned out, with hits kept by preference.
GIRK2 act: Activates human GIRK2-containing potassium channels; activation (% efficacy), % for hits at 37.5 µM; HEK293 GIRK2/NPY4 cells, thallium flux fluorescence; 34,000 tested, under 10 active; P48051;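 active = primary screen hit, no activity in plain HEK293 cells, and in GIRK2-only cells above 5% efficacy rising with concentration; inactive = the rest, including fluorescent compounds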;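 also: efficacy is normalized control-subtracted fluorescence 15 s after thallium addition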
Target sequence (P48051 whole entry, looked up): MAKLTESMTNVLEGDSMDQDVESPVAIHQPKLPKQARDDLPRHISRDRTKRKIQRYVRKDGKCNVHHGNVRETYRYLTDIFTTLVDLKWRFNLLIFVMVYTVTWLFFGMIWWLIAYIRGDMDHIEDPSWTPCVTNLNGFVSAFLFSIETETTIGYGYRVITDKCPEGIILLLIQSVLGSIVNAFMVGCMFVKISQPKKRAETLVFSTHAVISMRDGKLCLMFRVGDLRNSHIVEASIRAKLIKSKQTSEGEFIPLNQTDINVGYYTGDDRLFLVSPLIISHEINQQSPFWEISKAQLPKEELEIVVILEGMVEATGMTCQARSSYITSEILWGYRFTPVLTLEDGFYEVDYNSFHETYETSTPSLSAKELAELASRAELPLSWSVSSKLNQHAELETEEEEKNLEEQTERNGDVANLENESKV
AMPAR-TARP mod: modulates AMPAR-stargazin complexes; HEK293 GluA2+stargazin, membrane potential dye (FDSS), glutamate EC50; hits were called plate by plate, in both directions; calls only at 30 µM; AID 1259245; O88602+P19491; 3.5% of 40,000 active;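 active = any of four per-well response measures lying three or more SD from its plate-wide compound average, in either direction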
Numbers without * were called inactive; i = inactive; . = no result given; + = active, no number.

SMILES | GIRK2 act | AMPAR-TARP mod
Cc1cc(N2CCOCC2)nc(N2CCN(C(=O)Cc3cccs3)CC2)n1 | i | +
COc1ccc(NC(=O)CCSc2nnnn2-c2cccc(C)c2)cc1 | i | i
O=C(NCCC(O)c1cccs1)C1COc2ccccc2O1 (stereo not given) | i | i
CC1(C)CC(=O)C2=C(C1)NC1=C(C(=O)CC(C)(C)C1)C2c1cccs1 | i | i
O=C(NCCCN1CCOCC1)C(=O)Nc1ccc(F)c(Cl)c1 | i | i
CCC(=O)N1c2ccccc2NC2=C(C(=O)CC(C)(C)C2)C1c1ccc(OCc2ccccc2)cc1 (stereo not given) | . | +
CC(C(=O)Nc1ccc(Br)cc1)N1C(=O)c2ccccc2S1(=O)=O (stereo not given) | i | i
COc1ccccc1-c1c(C)oc2cc(OC(=O)N3CCOCC3)ccc2c1=O | . | i
C/C(Cl)=C\Cn1c(NCc2ccco2)nc2c1c(=O)n(C)c(=O)n2C | . | i
Nc1nc(SCC(=O)Nc2ccccc2)ncc1S(=O)(=O)c1ccc(Cl)s1 | i | +
Cc1cccc(Nc2ccc(N3CCN(C(=O)Cc4cccs4)CC3)nn2)n1 | i | +
COc1ccc(N(CC(O)CNCCC(C)C)S(=O)(=O)c2ccc(C)cc2)cc1 (stereo not given) | . | +
COc1ccc(CC(=O)NCC(c2cccc3ccccc23)N2CCOCC2)cc1 (stereo not given) | i | i
COCCn1c(=O)c2c(nc3n(-c4ccccc4F)c(-c4ccccc4)cn23)n(C)c1=O | . | i
O=C(NCc1ccc2c(c1)OCO2)C(=O)NCC1CCN(C(=O)c2ccncc2)CC1 | i | +
O=C(Nc1cc(C(F)(F)F)ccc1Cl)c1ccc(=O)n(Cc2ccc(F)cc2)c1 | i | i
O=C(NCC(O)(c1cccs1)C1CC1)C1c2ccccc2Oc2ccccc21 (stereo not given) | i | +
Cc1cc(S(=O)(=O)c2cc3cc(Cl)ccc3oc2=O)ccc1F | . | i
Cc1nnsc1C(=O)N1CCC(CNC(=O)C(=O)Nc2cccnc2)CC1 | i | i
CS(=O)(=O)c1ccc(CC(=O)Nc2nc(-c3ccc(Br)s3)cs2)cc1 | . | i
Cc1cc(C)n(-c2cc(N3CCCC(C(=O)NCc4ccc5c(c4)OCO5)C3)ncn2)n1 (stereo not given) | i | i
COc1cccc2sc(=NC(=O)c3cc(C)no3)n(C)c12 | i | +
Cc1ccc(-c2noc(Cn3nc(-c4ccc5c(c4)OCO5)ccc3=O)n2)cc1C | i | i
Cc1ccc(C)c(S(=O)(=O)N2CCCN(CCn3cccn3)CC2)c1 | i | i
O=C(c1ccco1)N(CCN1CCOCC1)c1nc2ccc(Cl)cc2s1 | . | +
SMILES | GIRK2 act | AMPAR-TARP mod
COC(=O)c1ccc(NC(=O)Cc2cc(-c3ccc(F)cc3F)on2)cc1 | i | i
Cc1ccccc1-c1ccc(N2CCC(C(=O)NCc3ccco3)CC2)nn1 | i | +
CCN1CC(c2nc3ccccc3n2Cc2ccccc2)CC1=O (stereo not given) | . | i
Cc1csc(NC(=O)C2CCNCC2)n1 | i | i
CC(c1ccccc1)N1C(=O)CC(N2CCOCC2)C1=O (stereo not given) | . | +
CC(=O)NCCc1nc2ccccc2n1CCCOc1cc(C)ccc1C(C)C | i | +
Cn1c(O)c(N=Nc2nc3c(c(=O)n(C)c(=O)n3C)n2Cc2ccccc2)c(=O)n(C)c1=O | . | +
O=C(CCCCn1c(=O)[nH]c2ccccc2c1=O)NC1CCCCC1 | i | i
O=C(Nc1cccc(-c2cnc3n2CCC3)c1)c1ccc(Br)o1 | i | +
O=C(Cc1cc(-c2ccc3c(c2)OCO3)on1)NCc1cccs1 | i | i
Cc1ccc(-c2cc(C(F)F)n3ncc(C(=O)N4CCC(C)CC4)c3n2)cc1 | . | +
CCOc1ccc(-n2nnc(C(=O)Nc3cccc(C(F)(F)F)c3)c2N)cc1 | i | i
Cc1cc(C)c2c(n1)sc1c(=O)n(CC(=O)Nc3ccc(Cl)cc3)cnc12 | i | i
Cc1cc(C)c(C)c(CN2C(=O)CC(C)Nc3ccccc32)c1C (stereo not given) | i | i
COc1ccc(OCC(=O)Nc2ccc(CC(=O)N3CCOCC3)cc2)cc1 | i | +
Cc1noc(C2CN(C(=O)CCC(=O)c3ccccc3)C2)n1 | i | i
CC(=O)N1CCc2c(sc(NC(=O)c3ccn(C)n3)c2-c2nc3ccccc3s2)C1 | . | i
COC(=O)c1sc2ccccc2c1NC(=O)C1CCCCC1 | . | +
Cc1cccc(-n2nnnc2SC(C)C(=O)Nc2cc(C)on2)c1 (stereo not given) | . | i
Cc1c(Cl)cccc1S(=O)(=O)N1CCC(Cn2c(C)nc3ccccc32)CC1 | i | +
CCOCCN1N=C(c2ccc(F)cc2)Cn2c1nc1c2c(=O)n(C)c(=O)n1C | . | i
Cc1cc(N(C)C)nc(NCCNC(=O)COc2ccc(Cl)cc2)n1 | i | .
COc1ccc(C(CNC(=O)C(=O)Nc2ccc(C(N)=O)cc2)N2CCOCC2)cc1 (stereo not given) | i | .
O=C(NCCOc1ccc(F)cc1)c1ccccc1Cl | i | i
O=S(=O)(c1ccccc1)c1nnn2c1nc(NC1CC1)c1cc(Cl)ccc12 | i | i
SMILES | GIRK2 act | AMPAR-TARP mod
COc1c(C)cc(S(=O)(=O)NCC(c2ccsc2)N2CCc3ccccc3C2)cc1C (stereo not given) | i | i
C=CCNc1nc(=S)[nH]c2ccccc12 | i | i
O=C(/C=C/c1ccco1)N1CCC(Oc2nc3c(F)cc(F)cc3s2)CC1 | i | i
O=C(Nc1sccc1-c1nc2ccccc2s1)c1cccc(N2C(=O)CCC2=O)c1 | i | i
Cc1sc(NC(=O)c2ccc(S(=O)(=O)C(C)C)cc2)c(C#N)c1C | i | i
CC(=O)c1cccc(NC(=O)c2ccc(-c3ccccc3C(F)(F)F)o2)c1 | . | i
Cc1c(NS(=O)(=O)c2cccc(S(C)(=O)=O)c2)c(=O)n(-c2ccccc2)n1C | i | .
Cc1cccc2sc(NC(=O)c3ccno3)nc12 | i | i
Cc1ccsc1C(O)CNC(=O)C(c1ccccc1)c1ccccc1 (stereo not given) | i | +
COc1ccccc1C(=O)N(CCc1cccs1)c1nc2ccc(S(C)(=O)=O)cc2s1 | i | +
CS(=O)(=O)CCN1CCNCC1 | i | i
CCOC(=O)c1ccc(NC(=O)CN2CCc3[nH]c4ccc(OC)cc4c(=O)c3C2)cc1 | i | i
COCCn1nnn(-c2ccc(NS(=O)(=O)c3ccc(C(C)=O)cc3)cc2)c1=O | i | i
COC(=O)NCC1COC2(CCCCC2)O1 (stereo not given) | i | i
CCSc1ccccc1C(=O)N1CCN(c2ncnc3c2nnn3-c2ccc(C)cc2)CC1 | . | i
CCOc1ccc(/C=C/C(=O)Nc2cccc(Cl)c2C)cc1 | i | i
O=C(c1ccccc1C(F)(F)F)N1CCC(c2nnc(-c3ccc(F)cc3)o2)CC1 | i | i
Cc1c(C(=O)Nc2nccs2)nnn1-c1ccccc1Cl | i | i
COC(=O)Cn1c(-c2ccccc2)cn2c3c(=O)n(C)c(=O)n(C)c3nc12 | i | +
CS(=O)(=O)N1CCC(C(=O)Nc2ccc(F)cc2)CC1 | i | .

Bioassay records (PubChem BioAssay)
